NadD block: inhibitors of Staphylococcus aureus NadD; inhibition, % at 20 µM; 0.78% of 360,000 active; purified NadD enzyme, colorimetric absorbance read-out; in the data active = inhibition above about 26%
GRIN3A LBD mod: modulators (binders) of human NR3A ligand-binding domain; Tm shift relative to glycine control, % at 25 µM; 2.5% of 340,000 active; NR3A LBD differential scanning fluorimetry, Tm shift; 0% = protein alone, 100% = glycine-bound protein;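 active = melting temperature shift of at least 10% of the positive control shift, at one fixed dose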
rCAG binder-1: binds r(CAG) RNA repeats; r(CAG) RNA repeat, TO-PRO-1 dye displacement fluorescence; inhibition, % at 3 µM; 1.3% of 370,000 active;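 active = inhibition above the plate cutoff, the mean of all test compounds on that plate plus 3 SD, cut at about 35% in these data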;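 also: 0% = DMSO alone and 100% = 100 µM mitoxantrone as full dye displacement; higher means more dye released from RNA so lower well fluorescence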
FAS TE block: inhibitors of human fatty acid synthase thioesterase domain | recombinant FAS-TE, OMFH fluorogenic substrate, fluorescence endpoint | AID 602261 | inhibition, % at 15 µM | P49327 | 0.67% of 360,000 active;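 active = compounds whose normalised, plate-corrected inhibition of enzyme fluorescence in the single-dose primary screen is 50% or more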;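 also: 0% = DMSO with enzyme and 100% = substrate without enzyme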
NadD inh conf: NadD (S. aureus) inhibition, single concentration confirmation. shares compounds with NadD block. purified S. aureus NadD, colorimetric enzyme assay. inhibition, % at 20 µM. 13% of 2,000 active. AID 624309; in the data active = inhibition mostly above about 42%, no sharp cut-off; inactive = mostly below about 42%
rCAG binder conf: r(CAG) RNA repeat binding, confirmation; shares compounds with rCAG binder-1; TO-PRO-1 dye displacement fluorescence; inhibition, % at 3 µM; 70% of 4,300 active;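 active = inhibition above a per-plate cutoff, the mean inhibition of sample wells plus 3 SD, cut at about 35% in these data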;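 also: loss of TO-PRO-1 fluorescence as compound displaces dye from 1x1 AA loop RNA; 0% = DMSO only wells and 100% = 100 µM mitoxantrone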
DNA CAG counter: DNA CAG dye complex inhibition counter-screen; shares compounds with rCAG binder-1; d(CAG) DNA oligo TO-PRO-1 dye displacement, fluorescence; inhibition, % at 3 µM; 94% of 4,300 active; AID 652068;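 active = inhibition above its plate's cutoff, the mean test-well inhibition plus 3 SD, cut at about 4.8% in these data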;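 also: 0% = DNA dye mix with DMSO and 100% = 100 µM mitoxantrone; hits displace the dye from DNA and so lower well fluorescence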
DNA CAG DR: DNA CAG dye complex inhibition, dose response counter-screen | 20% of 250 active | IC50, µM | DNA CAG/GTC duplex TO-PRO-1 dye displacement fluorescence | shares compounds with rCAG binder-1; in the data active = IC50 below about 10 µM
dCAG TOPRO ctr: DNA CAG dye complex inhibition, late stage dose response. shares compounds with rCAG binder-1. d(CAG) DNA duplex TO-PRO-1 dye displacement, fluorescence. IC50, µM. 80% of 30 active
rCAG binder-2: r(CAG) repeat RNA binding, TO-PRO-1 displacement | shares compounds with rCAG binder-1 | r(CAG) RNA TO-PRO-1 dye displacement, fluorescence | IC50, µM | 100% of 30 active
The depositor's hits bear a star; i = inactive; x = no result given. Sampled rows, rich in hits. Any-hit rate of the full collection: about 4.3%. Unless noted, no rule for the calls is given here.

SMILES	NadD block	GRIN3A LBD mod	rCAG binder-1	FAS TE block	NadD inh conf	rCAG binder conf	DNA CAG counter	others
COc1cc(S(=O)(=O)Nc2ccc(C)cc2)ccc1N=Cc1c(C)c(C#N)c(=O)n(C)c1O	1.8	2.4	-0.3	-2.4	x	x	x
COc1ccc(NC(=O)N(C)C[C@H]2OCCCC[C@H](C)Oc3ccc(NC(=O)Nc4cccc5ccccc45)cc3C(=O)N([C@@H](C)CO)C[C@H]2C)cc1	x	x	17.9	x	x	x	x
CC(C)CC(C(=O)Nc1oc(-c2ccco2)c(-c2ccco2)c1C#N)N1C(=O)c2ccccc2C1=O (configuration not stated)	48.0*	6.0	78.0*	16.1	46.7*	73.5*	35.9*
Cc1ccc2nc(N3C(=O)C(O)=C(C(=O)c4ccco4)C3c3ccc(C)o3)sc2c1 (configuration not stated)	26.1*	-3.7	48.9*	1.7	35.4	71.7*	33.0*	DNA CAG DR=3.81*;dCAG TOPRO ctr=1.99*;rCAG binder-2=0.923*
CCOc1ccc(N=C2SC(C(=O)Nc3ccccc3C#N)C(N)=C2C(=O)Nc2ccc(Cl)cc2)cc1 (configuration not stated)	31.4*	26.7*	38.6*	34.6	6.3	28.3	16.5*
CN(Cc1ccccc1)C(=O)OCc1cn(Cc2ccc(F)cc2F)nn1	x	x	-0.1	x	x	x	x
Cc1cccc(NC(=S)NNC(=O)c2cccc([N+](=O)[O-])c2)c1	2.1	-1.0	19.4	20.1	x	x	x
COc1cccc(C(=O)Nc2nnc(S(=O)(=O)N(C)Cc3ccc(F)cc3)s2)c1	29.9*	9.9	70.0*	6.8	15.9	64.9*	25.4*
CCCCN1C(=O)N2CCc3ccccc3C2CS1(=O)=O (configuration not stated)	x	x	0.6	x	x	x	x
Cc1cccc(CCNC(=O)Cn2ncc3c2-c2cc(C)ccc2OC3)c1	x	x	-0.3	x	x	x	x
COC(=O)[C@]12C[C@H](CC(=O)NCc3ccc(C)o3)C(=O)N(Cc3cccc4ccccc34)C1=C[C@H](C1CCCC1)O[C@@H]2C	x	x	7.8	x	x	x	x
O=C(C1=C(O)C(=O)N(c2nc3ccc(Cl)cc3s2)C1c1ccco1)c1ccco1 (configuration not stated)	55.5*	-0.2	67.8*	10.6	51.1*	71.8*	32.6*	DNA CAG DR=3.47*;dCAG TOPRO ctr=2.89*;rCAG binder-2=1.31*
O=C(O)C1C(c2ccccc2)C(C(=O)OCCCO)C1c1ccccc1 (configuration not stated)	7.9	-0.2	3.8	-4.8	x	x	x
Cc1cc(NS(=O)(=O)c2ccc(NC(=O)COc3ccccc3[N+](=O)[O-])cc2)no1	-3.7	-0.3	33.2	1.4	x	x	x
O=C(C1CCCN1S(=O)(=O)c1ccc(F)cc1)N1CCc2ccccc2C1 (configuration not stated)	x	x	2.4	x	x	x	x
Nc1c(C(=O)Nc2ccc(S(=O)(=O)N3CCCC3)cc2)sc2nc3cc4c(cc3cc12)CCC4	31.9*	6.5	38.1*	-23.6	0.4	31.1	16.4*
O=C(O)c1ccccc1-c1ccc(C=c2sc3nc4cc(Br)cnc4n3c2=O)o1	59.1*	x	81.5*	-4.9	43.0	72.0*	38.6*
COC(=O)C(C(=O)OC)[C@H]1C=C[C@@H](C(=O)NS(=O)(=O)c2ccc(C)cc2)N(C(C)=O)C1	x	x	10.4	x	x	x	x
COc1ccc(Cl)cc1NC(=O)C(C)OC(=O)c1ccc(NS(=O)(=O)c2ccc3[nH]c(=O)[nH]c3c2)cc1 (configuration not stated)	36.4*	18.1*	39.0*	21.7	31.0	48.6*	16.5*
COCc1cc(=O)n2[nH]c(-c3ccsc3-n3c(C)ccc3C)cc2n1	56.1*	-0.7	40.5*	1.9	42.8*	39.4*	17.4*

Compound activity as filed in PubChem BioAssay.
